Data on two molecules can be found in ChEMBL document CHEMBL1961873, “Compounds: GSK PKIS; Assays: Nanosyn kinase panel” (2012).

One may read the inhibition as the drop in the measured response relative to a control, in per cent.

In assay [1] the target is Protein kinase C gamma type (Homo sapiens) (UniProt P05129). The following applies: at 1 µM.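 Also: each value is an averaged percent inhibition of the enzyme.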
Assay [2] addresses T1, Protein kinase C iota type (Homo sapiens) (UniProt P41743).
T1 sequence (whole entry): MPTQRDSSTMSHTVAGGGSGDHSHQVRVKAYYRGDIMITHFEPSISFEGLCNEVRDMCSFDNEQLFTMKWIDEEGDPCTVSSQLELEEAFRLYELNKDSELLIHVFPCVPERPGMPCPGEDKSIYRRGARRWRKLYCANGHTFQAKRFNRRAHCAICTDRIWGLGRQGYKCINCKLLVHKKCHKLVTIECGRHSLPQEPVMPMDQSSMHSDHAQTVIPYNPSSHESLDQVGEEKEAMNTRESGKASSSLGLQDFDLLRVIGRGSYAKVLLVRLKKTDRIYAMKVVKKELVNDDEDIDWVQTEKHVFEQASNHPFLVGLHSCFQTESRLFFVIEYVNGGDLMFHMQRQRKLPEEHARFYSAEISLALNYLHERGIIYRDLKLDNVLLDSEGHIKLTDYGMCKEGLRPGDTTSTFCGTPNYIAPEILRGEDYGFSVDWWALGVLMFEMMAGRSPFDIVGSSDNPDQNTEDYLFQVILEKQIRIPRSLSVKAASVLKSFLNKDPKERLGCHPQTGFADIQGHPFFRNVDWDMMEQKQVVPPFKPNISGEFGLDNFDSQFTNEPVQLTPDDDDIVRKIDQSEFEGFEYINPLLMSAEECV
The following applies: at 0.1 µM.

The target of assay [3] is T1, Protein kinase C iota type (Homo sapiens). The following applies: at 1 µM.
Assay [4] deals with Protein kinase C theta type (Homo sapiens) (UniProt Q04759). The settings on record: at 0.1 µM.
Chain of Protein kinase C theta type (Homo sapiens) (Q04759 whole entry, looked up): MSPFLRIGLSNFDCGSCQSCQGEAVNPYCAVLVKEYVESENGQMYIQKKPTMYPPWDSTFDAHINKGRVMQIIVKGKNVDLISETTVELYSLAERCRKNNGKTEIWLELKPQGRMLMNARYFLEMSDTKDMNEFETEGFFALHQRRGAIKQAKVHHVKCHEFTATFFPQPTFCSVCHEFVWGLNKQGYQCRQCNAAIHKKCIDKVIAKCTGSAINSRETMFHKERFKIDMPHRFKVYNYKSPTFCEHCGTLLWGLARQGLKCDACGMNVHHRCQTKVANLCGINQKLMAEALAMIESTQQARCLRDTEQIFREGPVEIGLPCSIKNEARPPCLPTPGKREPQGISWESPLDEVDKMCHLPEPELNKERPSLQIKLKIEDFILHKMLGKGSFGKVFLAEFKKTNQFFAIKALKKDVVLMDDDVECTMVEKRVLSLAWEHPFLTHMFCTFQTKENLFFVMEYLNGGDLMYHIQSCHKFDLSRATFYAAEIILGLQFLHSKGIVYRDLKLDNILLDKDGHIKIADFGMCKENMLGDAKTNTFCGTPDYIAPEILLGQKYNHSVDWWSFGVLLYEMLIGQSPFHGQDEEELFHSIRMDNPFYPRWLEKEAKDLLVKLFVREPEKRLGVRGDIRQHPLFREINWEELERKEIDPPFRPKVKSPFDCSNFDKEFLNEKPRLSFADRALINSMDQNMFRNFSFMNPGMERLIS
The target is the same in assay [5]. The following applies: at 1 µM.
The target of assay [6] is Protein kinase C beta type (Homo sapiens) (UniProt P05771). The following applies: at 0.1 µM.
Chain of Protein kinase C beta type (Homo sapiens) (P05771 2-671 limits assumed): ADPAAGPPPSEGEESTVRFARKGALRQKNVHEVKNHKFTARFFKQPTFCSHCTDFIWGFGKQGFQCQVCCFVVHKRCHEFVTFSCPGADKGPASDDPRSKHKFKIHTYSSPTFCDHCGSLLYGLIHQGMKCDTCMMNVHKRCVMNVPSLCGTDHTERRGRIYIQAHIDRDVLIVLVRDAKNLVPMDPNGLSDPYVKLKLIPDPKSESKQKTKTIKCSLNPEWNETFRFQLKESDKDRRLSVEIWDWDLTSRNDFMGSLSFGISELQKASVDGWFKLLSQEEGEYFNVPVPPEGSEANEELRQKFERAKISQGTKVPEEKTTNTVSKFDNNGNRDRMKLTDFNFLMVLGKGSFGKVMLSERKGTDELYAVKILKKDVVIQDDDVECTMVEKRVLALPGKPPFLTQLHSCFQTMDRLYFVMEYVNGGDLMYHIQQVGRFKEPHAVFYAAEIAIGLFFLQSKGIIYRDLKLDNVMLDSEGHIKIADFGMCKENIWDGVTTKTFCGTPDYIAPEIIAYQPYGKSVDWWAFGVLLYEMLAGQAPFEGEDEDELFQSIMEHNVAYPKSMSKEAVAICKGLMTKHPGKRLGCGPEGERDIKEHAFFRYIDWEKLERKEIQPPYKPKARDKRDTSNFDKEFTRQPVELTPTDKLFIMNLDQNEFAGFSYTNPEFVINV
Assay [7] has the same target. The following applies: at 1 µM.
Assay [8] deals with T2, Serine/threonine-protein kinase D1 (Homo sapiens) (UniProt Q15139).
T2 sequence (whole entry): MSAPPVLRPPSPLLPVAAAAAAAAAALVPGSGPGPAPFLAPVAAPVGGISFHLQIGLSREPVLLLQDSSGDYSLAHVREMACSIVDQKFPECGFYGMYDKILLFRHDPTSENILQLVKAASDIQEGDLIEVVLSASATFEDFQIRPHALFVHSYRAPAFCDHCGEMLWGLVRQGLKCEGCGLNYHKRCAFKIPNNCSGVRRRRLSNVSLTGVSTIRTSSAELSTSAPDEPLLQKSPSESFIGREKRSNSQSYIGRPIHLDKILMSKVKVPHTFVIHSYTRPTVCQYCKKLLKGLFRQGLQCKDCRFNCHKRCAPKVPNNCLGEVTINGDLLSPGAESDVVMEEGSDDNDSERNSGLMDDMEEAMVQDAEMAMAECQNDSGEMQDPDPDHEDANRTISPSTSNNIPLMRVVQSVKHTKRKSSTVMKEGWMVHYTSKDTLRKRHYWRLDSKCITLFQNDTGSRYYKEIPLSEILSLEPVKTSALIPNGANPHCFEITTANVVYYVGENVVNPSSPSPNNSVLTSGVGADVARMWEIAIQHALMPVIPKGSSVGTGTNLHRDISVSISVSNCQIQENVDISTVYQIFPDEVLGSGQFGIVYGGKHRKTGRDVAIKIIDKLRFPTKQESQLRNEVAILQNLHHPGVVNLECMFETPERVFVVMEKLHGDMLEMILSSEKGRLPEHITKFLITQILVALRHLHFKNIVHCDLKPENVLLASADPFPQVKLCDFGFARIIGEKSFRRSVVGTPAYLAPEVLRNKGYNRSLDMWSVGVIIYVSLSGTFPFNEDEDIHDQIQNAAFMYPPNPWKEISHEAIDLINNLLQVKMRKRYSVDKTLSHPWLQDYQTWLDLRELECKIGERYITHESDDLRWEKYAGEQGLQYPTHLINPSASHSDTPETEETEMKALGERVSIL
The following applies: at 0.1 µM.

For assay [9], the target named is T2, Serine/threonine-protein kinase D1 (Homo sapiens). The settings on record: at 1 µM.
The target of assay [10] is T3, Serine/threonine-protein kinase D2 (Homo sapiens) (UniProt Q9BZL6).
T3 sequence (whole entry): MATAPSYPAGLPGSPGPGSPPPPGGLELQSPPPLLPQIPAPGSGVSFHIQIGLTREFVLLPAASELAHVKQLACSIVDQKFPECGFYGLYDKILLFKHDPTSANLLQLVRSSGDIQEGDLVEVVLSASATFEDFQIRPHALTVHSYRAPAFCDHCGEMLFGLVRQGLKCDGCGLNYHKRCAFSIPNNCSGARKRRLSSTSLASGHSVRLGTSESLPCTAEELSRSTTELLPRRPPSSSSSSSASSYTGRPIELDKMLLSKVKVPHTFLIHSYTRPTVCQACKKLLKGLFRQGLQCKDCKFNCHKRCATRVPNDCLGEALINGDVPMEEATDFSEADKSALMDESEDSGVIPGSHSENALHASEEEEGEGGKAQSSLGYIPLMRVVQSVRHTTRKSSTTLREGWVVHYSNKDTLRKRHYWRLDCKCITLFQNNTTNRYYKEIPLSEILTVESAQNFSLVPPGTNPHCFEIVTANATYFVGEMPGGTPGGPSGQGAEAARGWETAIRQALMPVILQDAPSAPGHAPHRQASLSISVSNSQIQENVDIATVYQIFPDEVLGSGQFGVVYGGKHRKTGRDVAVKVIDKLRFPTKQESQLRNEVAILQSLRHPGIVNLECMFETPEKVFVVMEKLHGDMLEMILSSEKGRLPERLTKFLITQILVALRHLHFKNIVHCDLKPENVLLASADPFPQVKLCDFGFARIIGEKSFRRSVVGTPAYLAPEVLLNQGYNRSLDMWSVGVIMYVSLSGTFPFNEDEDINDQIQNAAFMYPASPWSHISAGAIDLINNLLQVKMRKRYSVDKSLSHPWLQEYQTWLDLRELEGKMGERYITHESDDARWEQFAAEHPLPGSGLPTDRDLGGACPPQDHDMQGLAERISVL
The following applies: at 0.1 µM.

Assay [11] has as its target T3, Serine/threonine-protein kinase D2 (Homo sapiens). The following applies: at 1 µM.
The target of assay [12] is T4, Serine/threonine-protein kinase D3 (Homo sapiens) (UniProt O94806).
T4 sequence (whole entry): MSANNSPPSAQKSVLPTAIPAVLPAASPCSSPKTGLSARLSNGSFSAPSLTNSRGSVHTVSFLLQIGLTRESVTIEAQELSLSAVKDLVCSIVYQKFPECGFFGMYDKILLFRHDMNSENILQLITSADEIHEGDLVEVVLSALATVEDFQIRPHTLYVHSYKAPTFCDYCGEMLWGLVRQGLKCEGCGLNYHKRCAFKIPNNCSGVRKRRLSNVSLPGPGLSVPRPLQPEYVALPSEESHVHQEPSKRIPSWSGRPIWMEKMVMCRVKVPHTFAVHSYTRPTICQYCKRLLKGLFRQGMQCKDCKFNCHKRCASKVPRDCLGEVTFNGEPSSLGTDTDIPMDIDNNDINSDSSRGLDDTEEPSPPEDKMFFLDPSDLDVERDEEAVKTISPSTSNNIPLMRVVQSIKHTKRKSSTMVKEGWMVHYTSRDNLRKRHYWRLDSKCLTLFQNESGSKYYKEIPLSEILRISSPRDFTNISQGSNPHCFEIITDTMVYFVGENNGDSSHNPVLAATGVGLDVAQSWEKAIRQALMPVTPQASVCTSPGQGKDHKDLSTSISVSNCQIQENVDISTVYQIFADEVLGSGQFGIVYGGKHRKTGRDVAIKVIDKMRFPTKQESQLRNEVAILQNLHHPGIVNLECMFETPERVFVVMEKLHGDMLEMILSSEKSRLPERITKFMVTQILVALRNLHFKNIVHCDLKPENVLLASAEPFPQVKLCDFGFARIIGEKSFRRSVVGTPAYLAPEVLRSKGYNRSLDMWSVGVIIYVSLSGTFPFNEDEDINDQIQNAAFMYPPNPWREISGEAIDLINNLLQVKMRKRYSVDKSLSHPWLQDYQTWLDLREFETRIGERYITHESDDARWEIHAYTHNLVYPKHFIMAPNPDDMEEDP
The settings on record: at 0.1 µM.

Assay [13] concerns the target T4, Serine/threonine-protein kinase D3 (Homo sapiens). The following applies: at 1 µM.
Assay [14] concerns the target T5, cGMP-dependent protein kinase 1 (Homo sapiens) (UniProt Q13976).
T5 sequence (whole entry): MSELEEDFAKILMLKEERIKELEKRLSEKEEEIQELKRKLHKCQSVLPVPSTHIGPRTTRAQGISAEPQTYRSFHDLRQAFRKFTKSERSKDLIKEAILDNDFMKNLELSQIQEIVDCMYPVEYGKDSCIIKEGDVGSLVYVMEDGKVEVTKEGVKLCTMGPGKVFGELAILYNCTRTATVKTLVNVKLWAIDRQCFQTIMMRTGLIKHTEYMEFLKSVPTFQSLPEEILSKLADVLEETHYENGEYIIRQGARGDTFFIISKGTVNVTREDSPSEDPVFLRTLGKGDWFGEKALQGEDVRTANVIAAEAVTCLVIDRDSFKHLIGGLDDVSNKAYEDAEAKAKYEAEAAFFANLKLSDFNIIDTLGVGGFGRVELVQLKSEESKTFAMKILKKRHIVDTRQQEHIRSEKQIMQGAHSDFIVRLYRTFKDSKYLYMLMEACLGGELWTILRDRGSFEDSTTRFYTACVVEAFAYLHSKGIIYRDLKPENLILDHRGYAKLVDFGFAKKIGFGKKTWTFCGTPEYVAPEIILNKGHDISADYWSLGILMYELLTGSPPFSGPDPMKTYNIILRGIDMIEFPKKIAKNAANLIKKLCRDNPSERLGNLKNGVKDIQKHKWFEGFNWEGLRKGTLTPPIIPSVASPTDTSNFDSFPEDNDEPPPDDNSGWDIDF
The settings on record: at 0.1 µM.

Assay [15] concerns the target T5, cGMP-dependent protein kinase 1 (Homo sapiens). The following applies: at 1 µM.
The target in assay [16] is T6, cGMP-dependent protein kinase 2 (Homo sapiens) (UniProt Q13237).
T6 sequence (whole entry): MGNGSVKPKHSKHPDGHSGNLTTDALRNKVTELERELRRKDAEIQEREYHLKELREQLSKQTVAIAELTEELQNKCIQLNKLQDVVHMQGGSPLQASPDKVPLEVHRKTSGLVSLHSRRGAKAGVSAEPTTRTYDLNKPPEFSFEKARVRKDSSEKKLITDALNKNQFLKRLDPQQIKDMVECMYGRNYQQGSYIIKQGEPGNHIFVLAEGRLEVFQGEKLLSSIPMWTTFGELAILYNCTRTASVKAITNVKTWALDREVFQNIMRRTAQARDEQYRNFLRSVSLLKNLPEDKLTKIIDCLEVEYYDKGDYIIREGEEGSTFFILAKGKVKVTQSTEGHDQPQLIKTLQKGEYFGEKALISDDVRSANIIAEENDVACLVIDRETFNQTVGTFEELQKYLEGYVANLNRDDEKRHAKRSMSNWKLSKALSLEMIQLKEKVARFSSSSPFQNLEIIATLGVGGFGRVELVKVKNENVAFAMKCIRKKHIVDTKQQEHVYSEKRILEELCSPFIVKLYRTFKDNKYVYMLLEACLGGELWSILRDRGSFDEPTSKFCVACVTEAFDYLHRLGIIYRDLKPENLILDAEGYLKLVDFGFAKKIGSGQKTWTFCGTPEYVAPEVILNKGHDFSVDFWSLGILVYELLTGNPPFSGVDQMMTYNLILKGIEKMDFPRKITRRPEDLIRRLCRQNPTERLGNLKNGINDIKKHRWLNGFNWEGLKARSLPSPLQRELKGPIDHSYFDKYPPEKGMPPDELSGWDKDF
The following applies: at 0.1 µM.

Assay [17] deals with T6, cGMP-dependent protein kinase 2 (Homo sapiens). The settings on record: at 1 µM.
Assay [18] concerns the target T7, cAMP-dependent protein kinase catalytic subunit PRKX (Homo sapiens) (UniProt P51817).
T7 sequence (whole entry): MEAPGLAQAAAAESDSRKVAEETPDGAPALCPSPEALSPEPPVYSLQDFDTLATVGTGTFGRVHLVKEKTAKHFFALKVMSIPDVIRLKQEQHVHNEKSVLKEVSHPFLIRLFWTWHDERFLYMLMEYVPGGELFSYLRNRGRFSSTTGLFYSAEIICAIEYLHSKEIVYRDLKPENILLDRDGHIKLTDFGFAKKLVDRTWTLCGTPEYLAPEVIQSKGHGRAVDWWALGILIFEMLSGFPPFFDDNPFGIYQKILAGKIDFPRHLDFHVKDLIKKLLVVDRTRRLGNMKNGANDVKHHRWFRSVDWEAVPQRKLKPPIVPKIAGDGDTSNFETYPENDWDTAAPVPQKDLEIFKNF
The following applies: at 0.1 µM.

Assay [19] concerns the target T7, cAMP-dependent protein kinase catalytic subunit PRKX (Homo sapiens). The following applies: at 1 µM.
Assay [20] deals with Rho-associated protein kinase 1 (Homo sapiens) (UniProt Q13464). The settings on record: at 0.1 µM.
Chain of Rho-associated protein kinase 1 (Homo sapiens) (Q13464 2-1354 limits assumed): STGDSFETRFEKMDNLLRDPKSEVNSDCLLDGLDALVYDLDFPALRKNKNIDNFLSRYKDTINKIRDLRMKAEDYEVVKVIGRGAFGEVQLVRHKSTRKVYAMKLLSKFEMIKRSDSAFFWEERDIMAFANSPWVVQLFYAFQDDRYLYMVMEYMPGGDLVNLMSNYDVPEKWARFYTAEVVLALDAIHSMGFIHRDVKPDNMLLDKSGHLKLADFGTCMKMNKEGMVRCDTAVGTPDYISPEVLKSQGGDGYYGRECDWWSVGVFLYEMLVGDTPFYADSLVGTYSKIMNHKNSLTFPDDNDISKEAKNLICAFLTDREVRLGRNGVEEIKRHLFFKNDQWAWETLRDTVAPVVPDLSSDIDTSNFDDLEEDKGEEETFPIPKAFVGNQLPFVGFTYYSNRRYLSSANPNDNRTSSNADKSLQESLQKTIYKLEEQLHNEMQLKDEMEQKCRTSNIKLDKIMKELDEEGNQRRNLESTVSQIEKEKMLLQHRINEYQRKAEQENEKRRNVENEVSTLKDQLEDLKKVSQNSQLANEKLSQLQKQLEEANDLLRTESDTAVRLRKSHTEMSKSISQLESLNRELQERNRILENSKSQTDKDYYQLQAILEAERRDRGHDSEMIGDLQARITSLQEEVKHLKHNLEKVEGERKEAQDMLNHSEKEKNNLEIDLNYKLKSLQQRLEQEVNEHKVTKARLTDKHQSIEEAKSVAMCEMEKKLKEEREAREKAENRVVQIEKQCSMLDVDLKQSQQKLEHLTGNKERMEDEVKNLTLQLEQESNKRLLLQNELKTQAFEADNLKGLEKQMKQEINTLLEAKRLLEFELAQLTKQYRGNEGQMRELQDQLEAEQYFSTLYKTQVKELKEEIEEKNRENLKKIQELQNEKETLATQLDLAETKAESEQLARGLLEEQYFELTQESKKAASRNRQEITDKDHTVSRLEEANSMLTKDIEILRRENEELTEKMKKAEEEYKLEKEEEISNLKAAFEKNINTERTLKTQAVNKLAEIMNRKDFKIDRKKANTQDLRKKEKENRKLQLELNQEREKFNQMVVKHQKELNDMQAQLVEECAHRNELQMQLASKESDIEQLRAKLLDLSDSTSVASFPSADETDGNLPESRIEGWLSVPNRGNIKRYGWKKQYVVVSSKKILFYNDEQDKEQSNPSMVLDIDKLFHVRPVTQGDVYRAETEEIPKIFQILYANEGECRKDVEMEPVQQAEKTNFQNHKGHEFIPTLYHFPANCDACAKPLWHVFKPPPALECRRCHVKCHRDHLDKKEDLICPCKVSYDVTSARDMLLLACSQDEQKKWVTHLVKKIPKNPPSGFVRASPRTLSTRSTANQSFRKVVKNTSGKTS

Regarding `COc1ccc(-c2ccc3c(NC(=O)C4CC4)n[nH]c3n2)cc1`, the inhibition was 2.95% in [1]; 0.3% in assay [2]; -0.23% in [3]; 1.39% in [4]; 2.97% in [5]; 0.8% in [6]. Besides, the inhibition was 0.48% in assay [7]; 2.32% in [8]; 1.39% in assay [9]; 1.92% in assay [10]; 1.69% in assay [11]; 1.45% in assay [12]. In addition, the inhibition turned out to be 1.7% in assay [13]; 1.26% in assay [14]; 1.97% in assay [15]; 0.63% in assay [16]; 0.65% in assay [17]; 1.66% in assay [18]. The inhibition turned out to be 3.81% in [19] and 0.53% in assay [20].
As for `O=C(Nc1n[nH]c2cc(-c3cc(F)ccc3F)ccc12)C1CC1`, the inhibition in assay [1] is 1.94%; in assay [2] it was -0.39%; in assay [3], 2.69%; in assay [4], 1.32%; in assay [5], 1.51%; in assay [6], 1.71%. The inhibition was 4.18% in assay [7]; 2.95% in assay [8]; 3.73% in assay [9]; 3.73% in assay [10]; 4.95% in assay [11]; 3.61% in assay [12]. Also, the inhibition in assay [13] was 3.98%; in assay [14], 3.55%; in assay [15], 4.78%; in [16], 2.47%; in assay [17], 5.6%; in assay [18], 1.14%. Besides, the values for the inhibition in assay [19] and in assay [20] were 1.88% and -0.49%, respectively.
